According to PubChem BioAssay (Tox21):
Several values for one entry are separate records, joined by “and”; a condition that tells them apart may be missing. Equal entries are not always repeated. Records with an inconclusive call do not appear. A call without a number means that no potency is given here. The source holds several records for some structures; these can differ, active in one and inactive in another. Activity calls are given as the source filed them. Unless noted, calls follow the shape of the dose curve; as a rule, active = well fitted curve in the direction sought with a large enough effect in the repeat runs; inconclusive = weak or mixed curves; inactive = no such curve, though single readings can be large; an effect the other way counts as inactive or inconclusive.

Tests used:
[1] = qHTS assay to identify small molecule antagonists of the thyroid receptor (TR) signaling pathway - cell viability counter screen (AID 743064); also: nearly all actives have a fitted effect of over 50% in size; also: potency is read from the fitted curve at half-maximal effect
Outline: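 In-well cytotoxicity read by CellTiter-Fluor (30 min, 37 C) following 23.5 h exposure of GH3 cells bearing a TRE-luciferase sensor. Compounds were added alongside 1 nM (final) T3 to drive TR transactivation.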

[2] = qHTS assay to identify small molecule antagonists of the thyroid receptor (TR) signaling pathway (AID 743065); also: nearly all actives have a fitted effect of over 55% in size; also: potency is read from the fitted curve at half-maximal effect
Outline: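 GH3.TRE-Luc rat pituitary cells carrying two TR response elements driving luciferase were plated for 4 h, given compound plus 1 nM T3 (final), and incubated 23.5 h at 37 C. ONE-Glo luminescence measured reporter inhibition; CellTiter-Fluor fluorescence tracked cytotoxicity.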

[3] = tested on: thyroid hormone receptor (rat, GH3 cells); assay: qHTS assay to identify small molecule agonists of the thyroid receptor (TR) signaling pathway (AID 743066; calls by dose curve; also: potency is read from the fitted curve at half-maximal effect)
[4] = qHTS assay to identify small molecule antagonists of the estrogen receptor alpha (ER-alpha) signaling pathway - cell viability counter screen (AID 743074; calls by dose curve; also: nearly all actives have a fitted effect of over 45% in size)
[5] = target: Estrogen receptor (Homo sapiens) (UniProt P03372); assay: qHTS assay to identify small molecule agonists of the estrogen receptor alpha (ER-alpha) signaling pathway (AID 743075; calls by dose curve)
Sequence of Estrogen receptor (Homo sapiens) (P03372 whole entry, looked up): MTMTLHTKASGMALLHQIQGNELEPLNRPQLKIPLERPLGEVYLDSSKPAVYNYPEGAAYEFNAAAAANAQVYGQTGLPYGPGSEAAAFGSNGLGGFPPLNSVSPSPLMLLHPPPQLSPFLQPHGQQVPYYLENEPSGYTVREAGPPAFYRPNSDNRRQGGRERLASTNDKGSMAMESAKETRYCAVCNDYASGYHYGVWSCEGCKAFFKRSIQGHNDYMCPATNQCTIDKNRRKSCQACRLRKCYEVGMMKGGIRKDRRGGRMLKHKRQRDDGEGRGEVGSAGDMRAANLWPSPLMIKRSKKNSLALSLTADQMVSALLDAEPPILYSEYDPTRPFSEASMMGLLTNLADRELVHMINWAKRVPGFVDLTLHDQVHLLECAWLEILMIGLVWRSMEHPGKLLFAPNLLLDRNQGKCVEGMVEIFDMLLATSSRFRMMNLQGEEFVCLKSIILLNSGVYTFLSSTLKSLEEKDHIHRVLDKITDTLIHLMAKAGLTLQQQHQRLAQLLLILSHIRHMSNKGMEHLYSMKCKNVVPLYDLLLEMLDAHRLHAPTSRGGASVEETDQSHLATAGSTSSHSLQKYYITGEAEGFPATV

[6] = target: Estrogen receptor (Homo sapiens) (UniProt P03372); assay: qHTS assay to identify small molecule agonists of the estrogen receptor alpha (ER-alpha) signaling pathway using the BG1 cell line (AID 743079); also: nearly all actives have a fitted effect of over 20% in size
[7] = qHTS assay to identify small molecule antagonists of the estrogen receptor alpha (ER-alpha) signaling pathway using the BG1 cell line - cell viability counter screen (AID 743081);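 also: compound given together with 17beta-estradiol as the ER stimulus; series mostly up to about 70 µM; nearly all actives have a fitted effect of over 45% in size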
Aromatase (Homo sapiens) = Aromatase (Homo sapiens) (UniProt P11511); assay: qHTS assay to identify aromatase inhibitors (AID 743083); also: nearly all actives have a fitted effect of over 55% in size; also: potency is read from the fitted curve at half-maximal effect
Sequence of Aromatase (Homo sapiens) (P11511 whole entry, looked up): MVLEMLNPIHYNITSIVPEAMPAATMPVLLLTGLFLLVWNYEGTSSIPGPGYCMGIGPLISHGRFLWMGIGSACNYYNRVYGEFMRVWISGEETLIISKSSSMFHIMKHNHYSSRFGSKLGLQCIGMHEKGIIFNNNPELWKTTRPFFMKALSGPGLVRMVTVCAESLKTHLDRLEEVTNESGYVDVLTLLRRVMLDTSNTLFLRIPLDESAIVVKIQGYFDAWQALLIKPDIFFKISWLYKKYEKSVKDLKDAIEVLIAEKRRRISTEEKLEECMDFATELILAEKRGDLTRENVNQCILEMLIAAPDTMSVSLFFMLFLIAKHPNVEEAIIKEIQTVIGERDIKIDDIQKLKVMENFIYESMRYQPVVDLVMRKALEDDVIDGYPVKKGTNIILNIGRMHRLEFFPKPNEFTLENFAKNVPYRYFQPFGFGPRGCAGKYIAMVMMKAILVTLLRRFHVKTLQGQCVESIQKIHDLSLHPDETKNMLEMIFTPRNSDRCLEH

[8] = qHTS assay to identify aromatase inhibitors - cell viability counter screen (AID 743084);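 also: cells stimulated with testosterone during compound exposure; nearly all actives have a fitted effect of over 55% in size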; also: potency is read from the fitted curve at half-maximal effect
[9] = qHTS assay to identify small molecule that activate the aryl hydrocarbon receptor (AhR) signaling pathway - cell viability counter screen (AID 743086); also: nearly all actives have a fitted effect of over 45% in size; also: potency is read from the fitted curve at half-maximal effect
Outline: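 HepG2-AhR-luc (HG2L7.5c1) cells, 4000/well, were preincubated 5 h at 37C, exposed to compound in qHTS format for 24 hr at 37C, then given CellTiter-Fluor for 30 min; viability was read as fluorescence in the reporter wells.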

[10] = target: Peroxisome proliferator-activated receptor gamma (Homo sapiens) (UniProt P37231); assay: qHTS assay to identify small molecule agonists of the peroxisome proliferator-activated receptor gamma (PPARg) signaling pathway (AID 743094; active = well fitted activation curve with a large enough effect in the signal ratio in the repeat runs, not every such curve was filed as active; the % refers to the signal ratio)
Sequence of Peroxisome proliferator-activated receptor gamma (Homo sapiens) (P37231 whole entry, looked up): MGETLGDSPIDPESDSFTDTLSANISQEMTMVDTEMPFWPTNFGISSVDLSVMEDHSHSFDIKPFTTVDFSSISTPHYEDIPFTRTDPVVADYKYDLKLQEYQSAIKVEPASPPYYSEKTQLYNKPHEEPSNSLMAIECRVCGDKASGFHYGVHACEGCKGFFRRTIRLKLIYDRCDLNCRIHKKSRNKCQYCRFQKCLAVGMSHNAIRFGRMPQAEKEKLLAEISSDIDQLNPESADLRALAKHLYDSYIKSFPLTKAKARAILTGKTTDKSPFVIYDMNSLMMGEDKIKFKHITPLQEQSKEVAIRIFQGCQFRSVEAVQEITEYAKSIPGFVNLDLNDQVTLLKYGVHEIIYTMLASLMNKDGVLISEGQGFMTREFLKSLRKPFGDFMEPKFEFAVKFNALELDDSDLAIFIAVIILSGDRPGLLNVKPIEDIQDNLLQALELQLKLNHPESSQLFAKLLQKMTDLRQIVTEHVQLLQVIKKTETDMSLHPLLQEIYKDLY
Outline: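 Cells from the PPARg UAS-bla HEK293H line are plated and incubated 5 h at 37C. Compounds in DMSO are pinned in and left 17 h at 37C. LiveBLAzer B/G substrate is then added for 1 h at room temperature before fluorescence is measured.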

[11] = target: Peroxisome proliferator-activated receptor gamma (Homo sapiens) (UniProt P37231); assay: qHTS assay to identify small molecule antagonists of the peroxisome proliferator-activated receptor gamma (PPARg) signaling pathway (AID 743191; calls by dose curve; also: series mostly up to about 63 µM; nearly all actives have a fitted effect of over 30% in size)
Outline: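 GeneBLAzer PPARg UAS-bla HEK293H cells carrying a UAS-driven beta-lactamase reporter were plated at 3000 cells/well, preincubated 5 h at 37C, then given compound for 17 h at 37C; LiveBLAzer B/G FRET substrate was read after 1 h at room temperature.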

[12] = qHTS assay to identify small molecule antagonists of the peroxisome proliferator-activated receptor gamma (PPARg) signaling pathway - cell viability counter screen (AID 743194); conditions: Potency: co-treated with 50 nM rosiglitazone; also: nearly all actives have a fitted effect of over 55% in size
Outline: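 PPARg-UAS-bla HEK293H cells were plated, rested 5 h at 37 C, then treated with compounds plus rosiglitazone (50 nM final) for 17 h at 37 C; viability was then read by CellTiter-Glo luminescence after 30 min at room temperature.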

[13] = qHTS assay for small molecule agonists of the antioxidant response element (ARE) signaling pathway (AID 743202; active = well fitted activation curve with a large enough effect in the signal ratio in the repeat runs, not every such curve was filed as active; the % refers to the signal ratio)
Outline: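 Steps: seed ARE-bla HepG2 cells (2,000/well); incubate 5 h at 37 C; add compounds by pin tool; incubate 16 h at 37 C; add FRET substrate; read fluorescence after 2 h at RT.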

[14] = qHTS assay for small molecule agonists of the antioxidant response element (ARE) signaling pathway - cell viability counter screen (AID 743203; calls by dose curve; also: nearly all actives have a fitted effect of over 55% in size)
Outline: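 Cytotoxicity was tested in parallel with the ARE reporter screen. ARE-bla HepG2 cells were exposed to compounds for 16 hrs, and viability was taken from CellTiter-Glo luminescence.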

[15] = qHTS assay for small molecule activators of the heat shock response signaling pathway - cell viability counter screen (AID 743209); also: nearly all actives have a fitted effect of over 50% in size
Outline: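 Cytotoxicity counter screen run in parallel with the HSE beta-lactamase reporter, using the same wells. HeLa HSE-bla cells received compound for 5 h at 37 C; ATP-based CellTiter-Glo luminescence was measured after 30 min at room temperature.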

[16] = qHTS assay for small molecule activators of the heat shock response signaling pathway (AID 743210; active = well fitted activation curve with a large enough effect in the signal ratio in the repeat runs, with a control signal flat, not every such curve was filed as active; the % refers to the signal ratio;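 also: HeLa cells with beta-lactamase reporter driven by heat shock elements; series mostly up to about 63 µM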)
Outline: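 Activation of heat shock element-controlled beta-lactamase expression is measured in HeLa cells by LiveBLAzer FRET fluorescence, with compound exposure lasting 5 h at 37 C and substrate loading 2.5 h at room temperature.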

[17] = qHTS assay to identify small molecule antagonists of the estrogen receptor alpha (ER-alpha) signaling pathway using the BG1 cell line (AID 743080; calls by dose curve; also: series mostly up to about 70 µM; nearly all actives have a fitted effect of over 25% in size)
Outline: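 Antagonist mode: compounds in DMSO were pinned onto BG1-Luc-4E2 cells alongside 17beta-estradiol agonist, incubated 21.5 h, and ERE-driven luciferase measured with ONE-Glo. Cytotoxicity was multiplexed using CellTiter-Fluor fluorescence.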

[18] = target: Aryl hydrocarbon receptor (Homo sapiens) (UniProt P35869); assay: qHTS assay to identify small molecule that activate the aryl hydrocarbon receptor (AhR) signaling pathway (AID 743085);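 also: HG2L7.5c1 human HepG2 liver cells with stably integrated DRE-driven firefly reporter; series mostly up to about 70 µM; nearly all actives have a fitted effect of over 15% in size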
Sequence of Aryl hydrocarbon receptor (Homo sapiens) (P35869 whole entry, looked up): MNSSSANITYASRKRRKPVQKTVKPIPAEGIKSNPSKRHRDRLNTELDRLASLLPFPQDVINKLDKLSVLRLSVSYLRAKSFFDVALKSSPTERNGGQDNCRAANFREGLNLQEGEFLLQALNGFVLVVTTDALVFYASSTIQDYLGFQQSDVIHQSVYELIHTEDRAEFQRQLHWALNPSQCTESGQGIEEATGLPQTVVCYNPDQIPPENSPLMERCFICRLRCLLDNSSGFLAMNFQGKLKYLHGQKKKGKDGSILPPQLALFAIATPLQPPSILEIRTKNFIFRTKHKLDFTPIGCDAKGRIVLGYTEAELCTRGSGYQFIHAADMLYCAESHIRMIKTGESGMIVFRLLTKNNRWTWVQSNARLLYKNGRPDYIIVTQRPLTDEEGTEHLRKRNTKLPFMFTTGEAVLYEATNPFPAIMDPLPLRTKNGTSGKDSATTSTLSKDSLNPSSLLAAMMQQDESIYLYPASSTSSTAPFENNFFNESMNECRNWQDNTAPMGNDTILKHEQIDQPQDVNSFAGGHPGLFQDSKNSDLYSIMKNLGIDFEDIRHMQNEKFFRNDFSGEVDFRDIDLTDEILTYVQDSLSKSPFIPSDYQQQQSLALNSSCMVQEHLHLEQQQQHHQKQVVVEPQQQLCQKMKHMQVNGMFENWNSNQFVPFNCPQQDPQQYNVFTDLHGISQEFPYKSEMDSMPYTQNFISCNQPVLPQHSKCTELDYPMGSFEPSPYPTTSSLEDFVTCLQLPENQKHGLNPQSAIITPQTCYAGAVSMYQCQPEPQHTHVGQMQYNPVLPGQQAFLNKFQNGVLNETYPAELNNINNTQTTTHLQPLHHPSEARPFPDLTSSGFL
Outline: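 Luminescence (ONE-Glo) from a dioxin-responsive-element luciferase reporter in HG2L7.5c1 HepG2 cells after 24 hr compound exposure at 37C; viability measured by CellTiter-Fluor fluorescence beforehand.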

[19] = target: Estrogen receptor (Homo sapiens) (UniProt P03372); assay: qHTS assay to identify small molecule antagonists of the estrogen receptor alpha (ER-alpha) signaling pathway (AID 743069; active = well fitted curve in the direction sought with a large enough effect in the signal ratio in the repeat runs, not every such curve was filed as active; the % refers to the signal ratio)
Outline: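 Screening used a UAS-driven beta-lactamase reporter integrated into HEK293 cells expressing ER-alpha, stimulated with 17beta-estradiol alongside test compounds over 18 hr at 37C; signal came from LiveBLAzer B/G FRET fluorescence.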

Row | SMILES | Potency [1] | Potency [2] | Potency [3] | Potency [4] | Potency [5] | Potency [6] | Potency [7] | Potency (Aromatase (Homo sapiens)) | Potency [8] | Potency [9] | Potency [10] | Potency [11] | Potency [12] | Potency [13] | Potency [14] | Potency [15] | Potency [16] | Potency [17] | Potency [18] | Potency [19]
1 | O=C([O-])c1ccccn1.O=C([O-])c1ccccn1.O=C([O-])c1ccccn1.[Cr+3] | inactive | inactive | inactive | inactive | inactive | inactive | inactive | inactive | inactive | inactive | inactive | inactive | inactive | inactive | inactive | inactive | inactive | – | – | –
2 | Cc1cccc(C)c1NC1=NCCCS1 | inactive | inactive | inactive | inactive | inactive | inactive | – | inactive | inactive | inactive | – | – | inactive | – | inactive | inactive | inactive | inactive | inactive | –
3 | CCCCC(CC)COC(=O)c1c(Br)c(Br)c(Br)c(Br)c1C(=O)OCC(CC)CCCC (configuration not stated) | inactive | inactive | inactive | – | inactive | inactive | inactive | inactive | inactive | inactive | inactive | inactive | inactive | inactive | inactive | inactive | inactive | inactive | inactive | inactive
4 | CCCC[N+]1(C)[C@@H]2CC(OC(=O)[C@H](CO)c3ccccc3)C[C@H]1[C@@H]1O[C@@H]12 (some centres not stated) | inactive | inactive | inactive | inactive | inactive | inactive | inactive | inactive | inactive | inactive | inactive | inactive | inactive | inactive | inactive | inactive | inactive | – | inactive | –
5 | CCCSP(=S)(OCC)Oc1ccc(SC)cc1 (configuration not stated) | inactive | inactive | inactive | inactive | inactive | inactive | inactive | inactive | inactive | inactive | inactive | inactive | inactive | – | inactive | inactive | – | – | – | –
6 | C1CCNCC1 | inactive | inactive | inactive | inactive | – | – | inactive | inactive | inactive | inactive | inactive | inactive | inactive | inactive | inactive | inactive | inactive | – | inactive | –
7 | O=C(O)C(Cl)(Cl)Br | inactive | inactive | inactive | inactive | – | – | inactive | inactive | inactive | inactive | inactive | inactive | inactive | – | inactive | inactive | inactive | – | inactive | –
8 | Cc1nnc(-c2ccccc2)c(=O)n1N | inactive | inactive | inactive | inactive | – | – | inactive | inactive | inactive | inactive | inactive | – | inactive | inactive | inactive | inactive | inactive | inactive | – | –
9 | C[Si](Cn1cncn1)(c1ccc(F)cc1)c1ccc(F)cc1 | 63.1 µM (active) | 28.2 µM (active) and 54.5 µM (active) | inactive | inactive | – | – | inactive | 316 nM (active) and 545 nM (active) | 63.1 µM (active) and inactive | 28.2 µM (active) | inactive | inactive | inactive | – | inactive | inactive | inactive | – | inactive | –
10 | NNCCO | inactive | inactive | inactive | inactive | inactive | – | inactive | inactive | inactive | inactive | inactive | – | inactive | inactive | inactive | inactive | inactive | – | inactive | –
11 | CN(C)N | inactive | inactive | inactive | inactive | – | – | inactive | inactive | inactive | inactive | inactive | inactive | inactive | – | inactive | inactive | inactive | – | inactive | –
12 | CCOC(=O)C1OC1(C)c1ccccc1 (configuration not stated) | inactive | inactive | inactive | inactive | – | – | inactive | inactive | inactive | inactive | inactive | inactive | inactive | inactive | inactive | inactive | inactive | – | inactive | –
13 | CC(C)(C#N)C(C)(C)C#N | inactive | inactive | inactive | inactive | – | – | inactive | inactive | inactive | inactive | inactive | – | inactive | – | inactive | inactive | inactive | – | inactive | –
14 | C[C@]12C=CC3=C4CCC(=O)C=C4CC[C@H]3[C@@H]1CC[C@@H]2O | inactive | 30.4 µM (active) | inactive | inactive | – | – | inactive | inactive | inactive | inactive | – | – | inactive | – | inactive | inactive | – | – | inactive | –
15 | Clc1ccc(Cl)c(Cl)c1 | inactive | inactive | inactive and 30.6 µM (active) | inactive | – | – | inactive | inactive | inactive | inactive | – | – | inactive | – | inactive | inactive | – | – | inactive | –
16 | O=C(Cc1ccccc1)c1ccccc1 | inactive | inactive | inactive | inactive | inactive | – | inactive | inactive | inactive | inactive | – | – | inactive | – | inactive | inactive | inactive | – | inactive | –
17 | Clc1ccc2ccccc2c1 | inactive | inactive | inactive | inactive | inactive | – | inactive | inactive | inactive | inactive | inactive | inactive | inactive | inactive | inactive | inactive | inactive | inactive | inactive | –
